Compound activity (PubChem)
NFkB binder – NF-kappa-B p105 (human) binding | P19838 | AID 624139 | Small molecule microarray, anti-His fluorescence binding | calls only | hit rate 1.3% among 17,000;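 active = spot fluorescence over background significantly raised, with a chance value under 7% in all four replicate spots of the compound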;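 also: probe protein is his-tagged human p50 processed subunit at 1 µg/ml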
c-Myc SMM – binders of human c-Myc; P01106; small molecule microarray, His-c-Myc binding, anti-His fluorescence; calls only; hit rate 1.5% among 17,000;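 active = spot fluorescence over background with P-value below 7% in all four replicate spots, showing protein binding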
Target sequence (P01106 whole entry, looked up): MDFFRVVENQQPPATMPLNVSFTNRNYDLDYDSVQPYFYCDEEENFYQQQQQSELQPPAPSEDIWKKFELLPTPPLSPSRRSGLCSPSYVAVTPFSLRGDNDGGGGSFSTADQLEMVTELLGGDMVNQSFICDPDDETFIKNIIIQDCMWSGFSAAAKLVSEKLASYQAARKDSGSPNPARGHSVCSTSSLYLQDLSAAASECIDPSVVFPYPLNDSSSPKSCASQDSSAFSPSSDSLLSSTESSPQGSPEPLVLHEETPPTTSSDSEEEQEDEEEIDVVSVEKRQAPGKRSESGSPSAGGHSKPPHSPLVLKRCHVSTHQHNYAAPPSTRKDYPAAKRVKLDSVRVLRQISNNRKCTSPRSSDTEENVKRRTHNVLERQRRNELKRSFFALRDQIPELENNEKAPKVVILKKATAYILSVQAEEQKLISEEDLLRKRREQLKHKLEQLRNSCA
mut p53 react – restores mutant p53 pathway signaling in SW480 cells. SW480 PUMA-promoter luciferase, p53 mutant reactivation. activation, % at 9.98 µM. hit rate 1.5% among 28,000. AID 624151; in the data active = activation above about 52%; inconclusive = no clear call, values can overlap the other calls
STAT3 binder – binds human STAT3 on microarray | P40763 | Small molecule microarray, His-STAT3 binding, anti-His fluorescence | calls only | hit rate 0.2% among 17,000 | AID 624138;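 active = compounds whose four printed spots each show fluorescence over background unusually high for their array block, chance value under 7%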
p53 mut binder – binds human mutant p53 on microarray; AID 624136; hit rate 0.4% among 17,000; small molecule microarray binding, anti-GST fluorescence; calls only;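 active = compounds whose four printed spots each glow above background more than chance allows, each with a p-value under 7%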
A number is an active result; n = inactive; u = inconclusive; x = not tested or not shown; + = active, no number. Most compounds without a hit are left out; they make up all but 2.6% or so of the library.

SMILES | NFkB binder | c-Myc SMM | mut p53 react | STAT3 binder | p53 mut binder
COc1c(Cl)cc(Cl)cc1CNCCNCC(C)O (centres undefined) | n | n | n | + | +
COc1ccc(NC(=O)COc2c(Cl)c(C)c(Cl)c(C)c2Cl)cc1[N+](=O)[O-] | n | n | n | n | n
COc1ccc(C)cc1NC(=O)CN(c1ccc(F)c(Cl)c1)S(C)(=O)=O | x | x | n | x | x
COc1ccc(S(=O)(=O)NCc2ccccc2)cc1-c1nnc2c3ccccc3c(C)nn12 | x | x | n | x | x
CCNC(=O)c1c(NC(=O)COc2ccc(Cl)cc2Cl)sc2c1CCCC2 | x | x | n | x | x
C[C@@H]1CCCCO[C@@H](CN(C)C(=O)C2CCCCC2)[C@@H](C)CN([C@H](C)CO)C(=O)c2cc(NS(=O)(=O)c3ccccc3)ccc2O1 | n | n | n | n | n
C[C@@H]1CCCCO[C@H](CN(C)C(=O)C2CCCCC2)[C@H](C)CN([C@@H](C)CO)C(=O)c2cc(NS(=O)(=O)c3cccs3)ccc2O1 | n | n | n | + | n
C[C@@H]1CN([C@@H](C)CO)C(=O)c2cc(NC(=O)C3CCCCC3)ccc2O[C@@H](C)CCCCO[C@@H]1CN(C)C(=O)C1CCCCC1 | + | + | x | n | n
NC(=O)c1ccccc1NC(=O)CCCN1C(=O)c2ccccc2C1=O | x | x | n | x | x
CC(C)NCc1ccccc1OCC(N)=O | n | n | n | n | n
Cc1ccn2cc(-c3cccc(NS(=O)(=O)c4cccc([N+](=O)[O-])c4)c3)nc2c1 | x | x | 170 | x | x
COc1ccc(-c2nc(SCC(=O)Nc3cccc(C(F)(F)F)c3)n[nH]2)cc1 | x | x | n | x | x
O=C(COc1ccc(Cl)cc1Br)NCc1ccccn1 | x | x | 76 | x | x
C[C@@H]1CCCCO[C@H](CN(C)S(=O)(=O)c2ccccc2)[C@@H](C)CN([C@@H](C)CO)C(=O)c2cc(N(C)C)ccc2O1 | + | n | n | n | n
COC(=O)C(CC#Cc1ccc2c(c1)[C@]1(C(=O)N2)[C@H](c2ccc(OCCO)cc2)N2[C@H](c3ccccc3)[C@H](c3ccccc3)OC(=O)[C@H]2[C@@H]1C(=O)N1CCN(c2ncccn2)CC1)C(=O)OC | n | n | x | n | n
COCC(C)NCc1ccc(OC)c(OC)c1OC (centres undefined) | n | + | n | n | n
CC(=O)c1ccc(NC(=O)CSc2nccn2C)cc1 | x | x | 92.6 | x | x
Cc1ccc(NC(=O)CSc2nc3ccccc3s2)cc1C | x | x | n | x | x
C[C@H](CO)N1C[C@H](C)[C@@H](CN(C)C(=O)Nc2ccccc2)OCCCC[C@H](C)Oc2ccc(NC(=O)Nc3ccccc3)cc2C1=O | + | + | n | n | n
COc1ccc(CN2C(=O)C(O)(CC(=O)c3ccc(Cl)cc3)c3ccccc32)cc1OC (centres undefined) | x | x | n | x | x
CS(=O)(=O)N(CC(=O)O)c1ccc(C23CC4CC(CC(C4)C2)C3)cc1 | n | + | n | n | n
Cc1cc(I)ccc1NC(=O)CN(c1ccc(F)c(Cl)c1)S(C)(=O)=O | x | x | n | x | x
CCc1ccc(OCC(=O)Nc2ccc(-c3nc4ccccc4s3)c(O)c2)cc1 | x | x | 123 | x | x
COc1ccc(-c2ccc(CCC(=O)O)n2-c2ccc(N(C)C)cc2)cc1 | x | x | n | x | x
COc1ccc(OC)c(N(CC(=O)Nc2cccc(Cl)c2C)S(C)(=O)=O)c1 | x | x | n | x | x
SMILES | NFkB binder | c-Myc SMM | mut p53 react | STAT3 binder | p53 mut binder
COc1cc2c(cc1NC(=O)CSc1nnnn1C)oc1ccccc12 | x | x | 147 | x | x
O=C(CSc1nnc(-c2ccc(Br)cc2)o1)Nc1ccccc1Cl | x | x | 75 | x | x
Cc1ccc(-n2nc3ccc(NC(=O)COc4cccc(C)c4)cc3n2)cc1 | x | x | n | x | x
Cc1ccc2nc(-c3ccc(NC(=O)CN4C(=O)c5ccccc5C4=O)cc3)sc2c1 | n | n | n | n | n
CCOC(=O)c1c(NC(=S)NC(=O)c2ccc(OC)c([N+](=O)[O-])c2)sc2c1CCC2 | n | + | n | n | n
C[C@H]1CCCCO[C@H](CN(C)C(=O)C2CCCCC2)[C@@H](C)CN([C@@H](C)CO)C(=O)c2cc(NS(=O)(=O)c3ccccc3)ccc2O1 | + | + | n | n | n
C[C@@H]1CCCCO[C@@H](CN(C)C(=O)c2ccccc2)[C@@H](C)CN([C@H](C)CO)C(=O)c2cc(NC(=O)Nc3cccc4ccccc34)ccc2O1 | + | + | x | n | +
CCOc1ccc(NC(=O)CSc2ncccn2)cc1 | x | x | 54.2 | x | x
CC1(C)CC[C@]2(C(=O)O)CC[C@]3(C)C(=CCC4[C@@]5(C)CC[C@H](O[C@@H]6O[C@H](C(=O)O)[C@@H](O[C@@H]7O[C@H](CO)[C@@H](O)[C@H](O)[C@H]7O)[C@H](O)[C@H]6O[C@@H]6O[C@H](CO)[C@@H](O)[C@H](O)[C@H]6O)C(C)(C)C5CC[C@]43C)C2C1 (some centres undefined) | + | + | n | + | n
Fc1ccccc1OCCCCSc1ncccn1 | n | n | n | n | n
Clc1ccc2ncnc(NCc3ccc4c(c3)OCO4)c2c1 | n | n | n | n | n
COc1cc(OC)cc(-c2nnc(SCC(=O)Nc3ccc(Cl)cc3)n2-c2ccc(F)cc2)c1 | x | x | n | x | x
C[C@@H]1CN([C@@H](C)CO)C(=O)c2cc(N(C)C)ccc2O[C@@H](C)CCCCO[C@H]1CN(C)C(=O)Nc1cccc2ccccc12 | n | + | n | n | n
C[C@@H]1CCCCO[C@@H](CN(C)C(=O)C2CCCCC2)[C@@H](C)CN([C@H](C)CO)C(=O)c2cc(NS(=O)(=O)c3cccs3)ccc2O1 | + | + | n | n | n
Cc1csc2c(SCC(O)C(F)(F)F)ncnc12 (centres undefined) | x | x | 56 | x | x
COc1ccc(-n2c(SCCCN3C(=O)c4cccc5cccc(c45)C3=O)nnc2-c2ccncc2)cc1 | x | x | n | x | x
C[C@@H]1O[C@@H](O[C@H]2[C@H](O[C@H]3CC[C@@]4(C)C(CC[C@]5(C)C4CC=C4C6CC(C)(C)CC[C@]6(C(=O)O[C@@H]6O[C@H](CO[C@@H]7O[C@H](CO)[C@@H](O[C@@H]8O[C@@H](C)[C@H](O)[C@@H](O)[C@H]8O)[C@H](O)[C@H]7O)[C@@H](O)[C@H](O)[C@H]6O)CC[C@]45C)C3(C)C)OC[C@H](O)[C@@H]2O)[C@H](O)[C@H](O)[C@H]1O (some centres undefined) | n | n | n | n | n
Cc1c(Br)ccc(NC(=O)CSc2nnc(-c3ccc(Cl)cc3)n2C)c1C | x | x | 107 | x | x
COc1ccc(Cl)cc1NC(=O)COc1ccccc1[N+](=O)[O-] | n | n | n | n | n
COC(=O)C(CC#Cc1ccc2c(c1)[C@]1(C(=O)N2)[C@H](C(=O)N2CCN(c3ncccn3)CC2)[C@H]2C(=O)O[C@H](c3ccccc3)[C@H](c3ccccc3)N2[C@@H]1c1ccc(OCCO)cc1)C(=O)OC | + | n | x | n | n
COc1cccc(OCC(=O)Nc2cccc(-c3nnc(-c4ccccc4)o3)c2)c1 | x | x | 101 | x | x
C[C@@H]1CN([C@@H](C)CO)C(=O)c2cc(NC(=O)C3CCCCC3)ccc2O[C@@H](C)CCCCO[C@H]1CN(C)C(=O)Nc1ccccc1 | n | n | n | n | n
COC(=O)c1ccccc1NC(=O)CNC(=O)c1cccs1 | x | x | n | x | x
CSc1cccc(NC(=O)CSc2nnc(-c3cccc(C)c3)o2)c1 | x | x | 103 | x | x
COc1ccc(C(C)C)cc1S(=O)(=O)Nc1cccc(C(=O)O)c1 | x | x | n | x | x
COC(=O)C1=C2CC[C@H](CO)NC(=O)N[C@H](Cc3ccccc3)C(=O)NCc3cn(nn3)C[C@@H](Cc3ccccc3)NC(=O)c3oc(c(C(=O)OC)c3C(=O)OC)CC[C@H](CO)NC(=O)N[C@H](Cc3ccccc3)C(=O)NCc3cn(nn3)C[C@@H](Cc3ccccc3)NC(=O)C(=C1C(=O)OC)O2 | n | n | x | + | n
